From PubChem BioAssay (NCI)
This is part of a sample that, as a whole, favours compounds with a hit. Of some 83,000 tested, about 20% had one in any assay.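 Growth was measured after 48 h exposure to one concentration of compound in 96-well plates. Values under 10 count as active.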 Active and inactive are the calls of the source.

How the values were obtained:
Assay in all cases: NCI-60 one-dose screen, 48 h (100 = growth as untreated, 0 = no growth, -100 = all killed)
Details in all cases: 10 µM unless noted
NCI-H23 lung = tested on: NCI-H23 lung
NCI-H226 lung = tested on: NCI-H226 lung
NCI-H322M lung = tested on: NCI-H322M lung
HOP-62 NSCLC = tested on: HOP-62 NSCLC
NCI-H460 lung = tested on: NCI-H460 lung
HOP-92 NSCLC = tested on: HOP-92 NSCLC
NCI-H522 lung = tested on: NCI-H522 lung
A549/ATCC NSCLC = tested on: A549/ATCC NSCLC
786-0 renal = tested on: 786-0 renal
COLO 205 colon = tested on: COLO 205 colon
DU-145 prostate = tested on: DU-145 prostate
K-562 leukemia = tested on: K-562 leukemia
MALME-3M melanoma = tested on: MALME-3M melanoma
MDA-MB-231 breast = tested on: MDA-MB-231 breast
RXF 393 renal = tested on: RXF 393 renal
SF-268 CNS = tested on: SF-268 CNS
SF-295 CNS = tested on: SF-295 CNS
SF-539 CNS = tested on: SF-539 CNS
UACC-257 melanoma = tested on: UACC-257 melanoma
M14 melanoma = tested on: M14 melanoma

Measured: growth

O=C(Nc1ccncc1)C(=O)c1cn(S(=O)(=O)c2ccc(Oc3ccccc3)cc2)c2ccccc12
inactive: NCI-H23 lung 77.5% | NCI-H226 lung 103% | NCI-H322M lung 94.4% | HOP-62 NSCLC 88% | NCI-H460 lung 72.1% | HOP-92 NSCLC 71.6% | NCI-H522 lung 87.4% | A549/ATCC NSCLC 71.8% | 786-0 renal 89.2% | COLO 205 colon 107% | DU-145 prostate 96.8% | K-562 leukemia 81.5% | MALME-3M melanoma 84.9% | MDA-MB-231 breast 68.9% | RXF 393 renal 110% | SF-268 CNS 109% | SF-295 CNS 60% | SF-539 CNS 96.5% | UACC-257 melanoma 103% | M14 melanoma 102%

COc1ccc(-c2c(-c3cc(OC)c4c(c3)OCO4)noc2N)cc1
inactive: NCI-H23 lung 40.6% | NCI-H226 lung 22.8% | NCI-H322M lung 51.1% | HOP-62 NSCLC 10.3% | HOP-92 NSCLC 35.4% | A549/ATCC NSCLC 13.3% | 786-0 renal 14.5% | MALME-3M melanoma 54.4% | SF-268 CNS 16.6% | UACC-257 melanoma 74.6% | M14 melanoma 12%
active: NCI-H460 lung 4.43% | NCI-H522 lung 4.5% | COLO 205 colon -88.9% | DU-145 prostate -7.24% | K-562 leukemia 8.5% | MDA-MB-231 breast -3.97% | RXF 393 renal 8.2% | SF-295 CNS 2.31% | SF-539 CNS 0.998%

COC(=O)C1CCCN1C(=O)[C@@H]1CCCN1C(=O)[C@H](Cc1c[nH]c2ccccc12)NC(=S)Nc1cc(C(F)(F)F)cc(C(F)(F)F)c1 (stereo not given in full)
inactive: NCI-H23 lung 69% | NCI-H226 lung 75.7% | NCI-H322M lung 74.7% | HOP-62 NSCLC 80.2% | NCI-H460 lung 22.3% | HOP-92 NSCLC 17% | NCI-H522 lung 46% | A549/ATCC NSCLC 37.1% | 786-0 renal 37.6% | COLO 205 colon 66.5% | DU-145 prostate 52.5% | K-562 leukemia 38.3% | MALME-3M melanoma 81.7% | MDA-MB-231 breast 14.4% | RXF 393 renal 43.7% | SF-268 CNS 51.5% | SF-295 CNS 25.1% | SF-539 CNS 55.4% | UACC-257 melanoma 62.4% | M14 melanoma 60.9%

Cc1ccc(S(=O)(=O)NC(=O)n2cc(-c3ccncc3)c(-c3ccc(Cl)c(O)c3)n2)cc1
inactive: NCI-H23 lung 108% | NCI-H226 lung 98.6% | NCI-H322M lung 111% | HOP-62 NSCLC 116% | NCI-H460 lung 111% | HOP-92 NSCLC 99% | NCI-H522 lung 91.3% | A549/ATCC NSCLC 99.6% | 786-0 renal 95.4% | COLO 205 colon 113% | DU-145 prostate 132% | K-562 leukemia 98.9% | MALME-3M melanoma 65% | MDA-MB-231 breast 89.8% | RXF 393 renal 114% | SF-268 CNS 117% | SF-295 CNS 109% | SF-539 CNS 92.1% | UACC-257 melanoma 99.4% | M14 melanoma 51.2%

CC(=O)c1cc2c(N)c(C(=O)Nc3cccc4c3OCCO4)sc2nc1C
inactive: NCI-H23 lung 96% | NCI-H226 lung 88.9% | NCI-H322M lung 100% | HOP-62 NSCLC 80.7% | NCI-H460 lung 82.1% | HOP-92 NSCLC 99.2% | NCI-H522 lung 67.7% | A549/ATCC NSCLC 71.4% | 786-0 renal 97.9% | COLO 205 colon 86.6% | DU-145 prostate 104% | K-562 leukemia 74.7% | MALME-3M melanoma 101% | MDA-MB-231 breast 100% | RXF 393 renal 99.2% | SF-268 CNS 96.3% | SF-295 CNS 92.8% | SF-539 CNS 100% | UACC-257 melanoma 99.5% | M14 melanoma 94.4%

CN1CCN(Cc2ccc(NC(=O)c3cncc(C#Cc4cnc(N)c5cnccc45)c3)cc2C(F)(F)F)CC1
active: NCI-H23 lung 4.51% | NCI-H226 lung -28.4% | HOP-62 NSCLC -23.7% | NCI-H460 lung -9.5% | HOP-92 NSCLC -58.6% | COLO 205 colon -20.2% | K-562 leukemia 1.52% | MALME-3M melanoma -75.6% | MDA-MB-231 breast -61.2% | RXF 393 renal -48.3% | SF-295 CNS 8.91% | SF-539 CNS -73.8% | UACC-257 melanoma -1.75% | M14 melanoma -41.6%
inactive: NCI-H322M lung 13% | NCI-H522 lung 10.8% | A549/ATCC NSCLC 20% | 786-0 renal 23.1% | DU-145 prostate 10% | SF-268 CNS 16.5%

COc1ccc(-c2cc3c(OC)c(OC)c(OC)cc3oc2=O)cc1
active: NCI-H522 lung -11.7%
inactive: NCI-H23 lung 59.1% | NCI-H226 lung 83.1% | NCI-H322M lung 77% | HOP-62 NSCLC 50.4% | NCI-H460 lung 13.8% | HOP-92 NSCLC 30.6% | A549/ATCC NSCLC 47.7% | 786-0 renal 57.2% | COLO 205 colon 31.5% | DU-145 prostate 73.3% | K-562 leukemia 26.1% | MALME-3M melanoma 46.9% | MDA-MB-231 breast 57.8% | RXF 393 renal 81.4% | SF-268 CNS 66.8% | SF-295 CNS 54.3% | SF-539 CNS 59.9% | UACC-257 melanoma 82.4% | M14 melanoma 28.9%

Cc1cc(N/N=C/c2nc(-c3ccccc3)oc2C)c2cc(Br)ccc2n1
inactive: NCI-H23 lung 88.6% | NCI-H226 lung 88.3% | NCI-H322M lung 94.3% | HOP-62 NSCLC 87.5% | NCI-H460 lung 73.6% | HOP-92 NSCLC 71.9% | NCI-H522 lung 80.6% | A549/ATCC NSCLC 87% | 786-0 renal 86.7% | COLO 205 colon 85.6% | DU-145 prostate 91.3% | K-562 leukemia 21.9% | MALME-3M melanoma 95.2% | MDA-MB-231 breast 53.5% | RXF 393 renal 102% | SF-268 CNS 95% | SF-295 CNS 95% | SF-539 CNS 75.2% | UACC-257 melanoma 102% | M14 melanoma 91.6%
